Among all 390,000 compounds or so, about 17,000 (4.4%) were called active. About 8% were inconclusive and are not listed. Shown is part of a subset that was picked to be rich in actives. A number with no mark means an inactive call. The call rests on the fitted dose curve; in most records, active means well fitted inhibition curve with a large enough effect; inconclusive means small, poorly fitted or top-dose-only effect; inactive means no such curve, though single readings can be large or run the other way.
On the % scale 0 is the no-effect control and ±100 the full control effect; potency means the concentration at half of the fitted maximal effect.

The assay deals with Lysine-specific demethylase 4A (Homo sapiens) (UniProt O75164). Briefly: qHTS Assay for Inhibitors of JMJD2A-Tudor Domain. Further: nearly all actives have a fitted effect of over 50% in size. As to conditions: AlphaScreen JMJD2A-Tudor / H3K4me3 peptide binding; series mostly up to 114 µM; activity change, negative = inhibition: at the top concentration. A general note: Quantitative high-throughput screening tests each substance at several concentrations.
Chain of Lysine-specific demethylase 4A (Homo sapiens) (O75164 whole entry, looked up, the tested form may be a part): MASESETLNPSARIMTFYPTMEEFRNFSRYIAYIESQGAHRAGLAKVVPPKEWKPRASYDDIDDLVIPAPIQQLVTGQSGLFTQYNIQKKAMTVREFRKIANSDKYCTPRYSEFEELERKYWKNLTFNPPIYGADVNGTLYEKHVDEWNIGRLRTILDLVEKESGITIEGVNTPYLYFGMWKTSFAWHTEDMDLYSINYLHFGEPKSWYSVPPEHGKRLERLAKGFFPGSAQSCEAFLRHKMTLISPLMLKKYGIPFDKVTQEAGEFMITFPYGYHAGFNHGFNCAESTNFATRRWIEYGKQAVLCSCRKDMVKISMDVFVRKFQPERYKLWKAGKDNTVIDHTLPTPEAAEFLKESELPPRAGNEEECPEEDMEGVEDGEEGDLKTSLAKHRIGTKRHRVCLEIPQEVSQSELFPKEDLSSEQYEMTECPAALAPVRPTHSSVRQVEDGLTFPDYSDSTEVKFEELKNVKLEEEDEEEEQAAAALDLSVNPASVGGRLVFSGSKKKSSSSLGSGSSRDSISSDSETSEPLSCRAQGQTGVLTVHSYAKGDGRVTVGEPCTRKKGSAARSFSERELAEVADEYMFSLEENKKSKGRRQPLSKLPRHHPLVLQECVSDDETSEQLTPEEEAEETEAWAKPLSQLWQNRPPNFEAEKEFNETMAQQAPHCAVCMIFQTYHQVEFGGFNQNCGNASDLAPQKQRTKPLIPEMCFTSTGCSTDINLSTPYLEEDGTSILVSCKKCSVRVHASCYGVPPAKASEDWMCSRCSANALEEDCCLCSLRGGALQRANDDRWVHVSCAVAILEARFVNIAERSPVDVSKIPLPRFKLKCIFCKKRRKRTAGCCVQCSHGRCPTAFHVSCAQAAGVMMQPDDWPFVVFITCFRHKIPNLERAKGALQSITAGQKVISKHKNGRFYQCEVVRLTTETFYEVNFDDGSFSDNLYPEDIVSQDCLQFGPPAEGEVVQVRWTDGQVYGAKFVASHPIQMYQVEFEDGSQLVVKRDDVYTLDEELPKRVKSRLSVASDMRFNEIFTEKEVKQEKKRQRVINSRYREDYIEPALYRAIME
With `Cc1ccccc1N/N=C/c1ccc(N2CCOCC2)cc1`, the Potency was 50.1 µM (active). Turning to `O=c1cc(-c2ccccc2)n2c(SCc3ccccc3)nnc2[nH]1`, the “activity change, negative = inhibition” value was -11.4%. `CCOc1ccc(NC(=O)c2cn(C3CCCCC3)c(=O)c3c2c2ccccc2n3C)cc1`: the “activity change, negative = inhibition” value was -11%. The same measure, in the same setting: then `Cc1noc2ncnc(NCc3ccccc3Cl)c12`, with -13.3%.

For `COc1ccccc1N1CCN(C2C(=O)c3ccccc3N2C(C)=O)CC1` (stereo not drawn), the “activity change, negative = inhibition” value was -22.4%. `CCOc1ccc(NC(=O)c2cc3c(=O)n(Cc4cccs4)ccc3nc2C)cc1`: the “activity change, negative = inhibition” value is -28%. Regarding `Cc1nc([N+](=O)[O-])nn1C12CC3CC(CC(Br)(C3)C1)C2`, the Potency is 56.2 µM (active). `COc1cc(OC)c(N(C)C(=O)c2cc3c(=O)oc4ccccc4c3s2)cc1Cl`: the “activity change, negative = inhibition” value is -10.2%. For `COc1ccc(/C=C2\CCc3ccccc3C2=O)c(OC)c1OC`, the “activity change, negative = inhibition” value was 7.75%. Regarding `COc1ccc(CN2CCCC(C(=O)N3CCCCC3)C2)cc1` (stereo not drawn), the Potency is 79.4 µM (active).

Turning to `O=C(CN1C(=O)C2C3C=CC(C3)C2C1=O)Nc1nc(-c2ccccn2)cs1` (stereo not drawn), the Potency is 50.1 µM (active). For the molecule `Cc1cccc(C)c1OCCN1CCOCC1`, the Potency is 28.2 µM (active).

In the case of `Cc1ccc(C(=O)NCCc2nnc(SCC(=O)Nc3cccc(C(=O)O)c3)n2C)cc1`, the “activity change, negative = inhibition” value is -5.52%. As to `CCOc1ccc(N(C)Cc2cc(=O)oc3ccc(OC)cc23)cc1`, the Potency was 14.1 µM (active). As to `O=C(NCc1cccnc1)C(=O)NCC(c1cccnc1)N1CCN(c2ccccc2)CC1` (stereo not drawn), the “activity change, negative = inhibition” value was 10.9%. As for `COc1ccc(CCNC(=O)c2cc3cccc4c3n2CC(C)S4)c(OC)c1OC` (stereo not drawn), the “activity change, negative = inhibition” value is -10.7%.

Take `COc1ccccc1Nc1nc(N)nc(CSC(=S)N2CCOCC2)n1`: the “activity change, negative = inhibition” value is -7.91%.

For `CC1=C(C(=O)OCc2ccc(C)cc2)C(c2ccccc2Cl)CC(=O)N1` (stereo not drawn), the “activity change, negative = inhibition” value was -19.2%.

`CC(Sc1nnc2c(n1)C1CCC2(C)C1(C)C)C(=O)Nc1ccccc1` (stereo not drawn): the “activity change, negative = inhibition” value is -11.3%. On to `COc1ccc(CCNC(=O)c2nn(C)c3c2CSc2ccccc2-3)cc1OC`, for which the Potency entry is “inactive”.

For the molecule `CCOc1ccc(NC(=O)Cn2cc(C(=O)c3ccc(C)cc3)c(=O)c3cc4c(cc32)OCCO4)cc1`, the “activity change, negative = inhibition” value is -20.5%. Take `COc1ccc(S(=O)(=O)N2CCCC(C(=O)N3CCN(C)CC3)C2)cc1C` (stereo not drawn): the “activity change, negative = inhibition” value was -6.21%. On to `COc1cccc(NC(=O)c2nn(C34CC5CC(CC(C5)C3)C4)cc2[N+](=O)[O-])c1`, for which the “activity change, negative = inhibition” value is -9.43%. Regarding `C[n+]1ccccc1C1CCCC/C1=N\Nc1ccc([N+](=O)[O-])cc1[N+](=O)[O-]` (stereo not drawn), the “activity change, negative = inhibition” value is -2.07%. `Cc1ccc(NC(=O)COC(=O)CCc2nc3ccccc3n2-c2ccccc2)c(C)c1`: the “activity change, negative = inhibition” value was -1.43%. Regarding `O=C(CSCc1cnn(-c2ccccc2)c1-n1cccc1)NCc1ccccc1Br`, the “activity change, negative = inhibition” value is -4.97%. On the same count and under the same terms, then `COc1ccc(CCNc2ncnc3c2cnn3-c2ccc(C)cc2)cc1`, with -3.98%. In the case of `CC(C)(C)NC(=O)CSc1nc(-c2ccc(F)cc2)cc(C(F)(F)F)n1`, the “activity change, negative = inhibition” value was 11.3%.

The values above are taken from PubChem BioAssay AID504339 (National Center for Advancing Translational Sciences (NCATS), 2011).
